Many of the other results were omitted from the sample, so hits are more common in it than they were.
Methyltransferases: Primary Screen for Target Class Profiling of Small Molecule Inhibitors of Methyltransferases | AID 1745853, 2022 | calls only at 40 µM | purified enzyme, MTase-Glo SAH luminescence; stronger effect = lower value | 3.9% of 25,000 active; call rule not given here
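Each enzyme was assayed with SAM and its substrate. SAH formation detected by MTase-Glo luminescence; single-point 40 uM screen[…].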
The depositor's hits bear a star; i = inactive; + = active, no number; ! = repeats disagree. % is set by controls: 0 for no effect and ±100 for the full control effect.

SMILES | Methyltransferases
CN1C(=O)c2cc(C(=O)N3CCCCC3)nn2CC1(C)C(=O)NCc1ccccc1 (stereo not drawn) | i
CC(=O)N(C)CCc1noc(C2CN(Cc3c(F)cccc3Cl)C2)n1 | i
CCOc1ccc(CN2C(=O)c3cc4occc4n3CC2(C)C(=O)NC2CCCCCC2)cc1 (stereo not drawn) | i
CC(C)C(=O)O[C@@H]1[C@@H](O)[C@@H](O[C@H]2O[C@H](CO)[C@@H](O)[C@H](O)[C@H]2O)O[C@H](CO)[C@H]1O | i
CC1(CO)CC2C(O)C3=C(CC(C)(O)C2C1)C(=O)OC3 (stereo not drawn) | i
COC(=O)C(Cc1ccc(OCCn2c(=O)sc3cc(C(=O)c4ccccc4)ccc32)cc1)C(=O)OC | i
CC(C)CCn1c(=O)c2ccccc2n2c(SCC(=O)Nc3ccc(Cl)cc3)nnc12 | i
CC(C)CCN1C(=O)c2cc(-c3cccs3)nn2CC1(C)C(=O)NC1CCCCC1 (stereo not drawn) | i
Nc1nc(NCc2ccc(N3CCCC3=O)cc2)cc(C2CC(O)C2)n1 (stereo not drawn) | i
CCCN1C(=O)c2c(C(=O)NCCc3ccc(Cl)cc3)ncn2CC1(C)C(=O)NCc1ccc(C)cc1 (stereo not drawn) | i
Cc1ccccc1CN1C(=O)c2ccc(-c3ccccc3)n2CC1(C)C(=O)NC1CCCCCCC1 (stereo not drawn) | i
O=C(O)[C@@H]1CN(C(=O)CCCc2cn[nH]c2)C[C@H]1c1ccc2c(c1)OCO2 | i
COc1cccc(Nc2nn3c(=O)c4ccc(C(=O)NCc5ccccn5)cc4nc3s2)c1 | i
COc1cc(Nc2ncc3c(n2)-c2ccc(Cl)cc2C(c2c(F)cccc2OC)=NC3)ccc1C(=O)O | +!
OC[C@H]1O[C@@H](Oc2ccc(O)c3cccc(O)c23)[C@H](O)[C@@H](O)[C@@H]1O | +
C=C1CCC[C@]2(C)CC[C@@](O)(C(=C)C(=O)O)C[C@@H]12 | i
COc1cccc(CN2C(=O)c3c(-n4cccc4)c4ccccc4n3CC2(C)C(=O)NC2CCCC2)c1 (stereo not drawn) | i
CCc1cc(CN(C)C(=O)C(c2ccc(C)cc2)N(C)C)on1 (stereo not drawn) | i
c1ccc(CCCN2CC[C@H](c3nc4ccccc4s3)C2)cc1 | i
COCCC1(C(=O)O)CCCN(Cc2cn[nH]c2C2CCCCC2)C1 (stereo not drawn) | i
COc1ccc(NC(=O)Cn2nc3n(Cc4ccc(F)cc4)c(=O)c4ccccc4n3c2=O)cc1OC | i
COC(=O)C1=CO[C@@H](O[C@@H]2O[C@H](CO)[C@@H](O)[C@H](O)[C@H]2O)[C@H]2[C@@H]1CC(OC)O[C@@H]2C (stereo partly drawn) | +
OC[C@H]1O[C@@H](n2cnc3cncnc32)[C@H](O)[C@@H]1O | +
CC(C)n1cc(-c2ccc(Oc3ccccc3)cc2)c2c(N)ncnc21 | +
CCCn1cnc2c1CN(C(=O)c1ccc(F)cc1)[C@H](C(=O)OC)C2 | i
SMILES | Methyltransferases
Cc1ccc(NC2=CC(=O)c3sc(C)nc3C2=O)cc1 | +
Cn1c(=O)c2ccc(C(=O)NC3CCCC3)cc2n2c(=O)n(CC(=O)NCc3ccc(Cl)cc3)nc12 | i
COc1ccc(N2C(=O)c3cc4occc4n3CC2(C)C(=O)NC2CCCC(C)C2C)cc1OC (stereo not drawn) | i
Cc1ccc(Cn2c(=O)c3ccc(C(=O)NC(C)C)cc3n3c(=O)n(Cc4ccccc4)nc23)cc1 | i
CNC(=O)c1cc2cc(-c3c(C)noc3C)nc(-c3cccc(OC)c3OC)c2o1 | i
COc1cc(C(=O)OC[C@H]2O[C@@H](OC(C)(C)C(=O)O)[C@H](O)[C@@H](O)[C@@H]2O)cc(OC)c1O | i
Cc1cc(=O)oc2cc(NC(=O)[C@H](CCC(=O)O)NC(=O)[C@H](CC(C)C)NC(=O)[C@H](CC(C)C)NC(=O)OCc3ccccc3)ccc12 | +
C=CC[N+]1([C@H]2C[C@H]3[C@@H]4CC[C@H]5C[C@H](OC(C)=O)[C@@H](N6CCCCC6)C[C@]5(C)[C@H]4CC[C@]3(C)[C@H]2OC(=O)CC)CCCCC1 | +
CCn1c2ccccc2c2cc(Nc3ccnc(NCCCN4CCOCC4)n3)ccc21 | +
CC1=C[C@@H](CO)[C@H](C(C)C)C[C@H]1CC(=O)NCc1cc(F)cc(F)c1 | i
COc1c2c(c(C)c3c1C(=O)OC3)OC1(C)CC(O)C34OC(OC)(CCC3(C)C1C2)OC4(C)CO (stereo not drawn) | i
CCCn1c(=O)c2ccc(C(=O)NC3CCCCC3)cc2n2c(=O)n(Cc3cccc(Cl)c3)nc12 | i
CC[C@@](C)(Nc1ccnc(-c2c[nH]c3ncccc23)n1)C(=O)NCC(F)(F)F | i
CC(=O)OC1CC2(C)C3=CCC4(C)C5C(O)C(O)C(C(C)C)C5(C)CCC4(C)C3CCC2C(C)(C)C1OC1OC(CO)C(O)C(O)C1O (stereo not drawn) | i
COc1ccc(C(=O)N[C@@H]2CN(C(=O)Nc3cccc(C(F)(F)F)c3)CCC[C@H]2O)cc1 | i
CN1CCN(C(=O)c2ccc(Nc3nccc(-c4cccs4)n3)cc2Cl)CC1 | +
CCCN1C(=O)c2cc(C(=O)NCc3ccccc3)nn2CC1(C)C(=O)NC1CCCC1 (stereo not drawn) | i
CCOc1ccc(C(=O)N2CCC(n3cc(-c4nc(CC)no4)nn3)C2)cc1 (stereo not drawn) | i
COc1ccc(NC(=O)c2cc3c(s2)CN(C2CCCC2)C3)c(OC)c1 | i
COc1ccc(OC)c(CCNC(=O)Cn2ccc3cc(S(=O)(=O)N4CCCC4)ccc32)c1 | i
CCCn1c(=O)c2ccc(C(=O)NC(C)CC)cc2n2c(=O)n(CC(=O)Nc3cccc(Cl)c3)nc12 (stereo not drawn) | i
COC(=O)c1ncn2c1C(=O)N(Cc1ccccc1)C(C)(C(=O)NC1CCCC1)C2 (stereo not drawn) | i
CCc1ccc(S(=O)(=O)c2nnn3c2nc(NCCOC)c2cc(Cl)ccc23)cc1 | i
O=C(NCc1ccco1)C1COC2(CCN(C(=O)c3ccc(F)cc3)CC2)N1C(=O)c1ccco1 (stereo not drawn) | i
CCCn1c(=O)c2ccc(Cl)cc2n2c(=O)n(CC(=O)c3cccc(Cl)c3)nc12 | i
SMILES | Methyltransferases
NC1(Cc2ccc(Cl)cc2)CCN(c2ncnc3[nH]ccc23)CC1 | +
CCC(C)NC(=O)c1ccc2c(=O)n(C)c3nnc(SCC(=O)Nc4cc(C)cc(C)c4)n3c2c1 (stereo not drawn) | i
O=C(O)CCc1nccc2c1[nH]c1ccccc12 | i
Cc1cc(F)ccc1-c1[nH]nc2ncc(-c3ccnn3C)nc12 | i
CCC(C)NC(=O)c1ccc2c(=O)n(C)c3nn(CC(=O)NCc4ccccc4Cl)c(=O)n3c2c1 (stereo not drawn) | i
COc1cccc(NC(=O)C2(C)CCc3cnc(NCc4ccccc4)nc32)c1 (stereo not drawn) | i
O=C(NC1CCCC1)C1c2sc3ccccc3c2CC(=O)N1CCc1ccc(Cl)cc1 (stereo not drawn) | i
Cc1noc(C)c1-c1ccc2c(n1)CN(CCOc1ccccc1)C(=O)CO2 | i
CC(C)c1cc(C2CCN(Cc3cn[nH]c3-c3ccccc3)CC2)[nH]n1 | i
Cc1nc2c3ccccc3n(CC(=O)N3CCN(c4ccccc4F)CC3)c(=O)n2n1 | i
CCN(CC)C(=S)SSC(=S)N(CC)CC | +
CN1CCN(CCCNC(=O)Cn2ccc3cc(S(=O)(=O)N4CCCCC4)ccc32)CC1 | i
CC(=C/C(=O)O)/C=C/[C@]1(O)[C@@]2(C)CO[C@]1(C)C[C@H](O[C@@H]1O[C@H](CO)[C@@H](O)[C@H](O)[C@H]1O)C2 | i
CC(C)c1cc(CNc2nc(Nc3cc(C4CC4)[nH]n3)cc(N3CCN(C)CC3)n2)on1 | +
CC(C)CCN1C(=O)c2ccc(-c3ccco3)n2CC1(C)C(=O)NC1CCCCC1C (stereo not drawn) | i
